These results are taken from PubChem BioAssay (EPA / NIEHS).

What is called AC50 is the concentration at which the activity in the assay is half-maximal.

Experiment [1] is described as follows: APR_HepG2_CellLoss_72hr: Apredica 72-hour HepG2 Assay for Cell Loss (AID 2282915). The note with it: high-content imaging. Put shortly: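 Cell number comes from Hoechst 33342-labelled nuclei, imaged at 20x after 3.7% formaldehyde fixation. Dosing was 0.39–200 uM, ten concentrations in duplicate, 0.5% DMSO final, for 72 h. Bidirectional fit relative to DMSO baseline.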

A short description of experiment [2]: APR_HepG2_P-H2AX_72hr: Apredica 72-hour HepG2 Assay for H2AX Phosphorylation (AID 2282916).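 Further: phospho-histone H2A.x immunostain intensity per cell marking DNA damage.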 The note with it: imaging, actives raise or lower the signal. The method, boiled down:
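HepG2; cpd 0.39–200 uM ×10 conc, duplicates; 0.5% DMSO; 72 hr. Fix 3.7% formaldehyde 30 min RT, 0.5% Triton X-100 10 min. Anti-phospho-H2A.x 1:200 + Hoechst 2 ug/mL, 60 min RT; ArrayScan imaging.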

Experiment [3] is described as follows: APR_HepG2_MitoMembPot_72hr: Apredica 72-hour HepG2 Assay for Mitochondrial Membrane Potential (AID 2282917). The conditions noted are these: imaging, actives raise or lower the signal. The method, boiled down:
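Membrane potential read by MitoTracker Red CMXRos (250 nM, 30 min, pre-fixation) fluorescence imaging of HepG2 after 72 hr exposure. Ten concentrations, 0.39–200 uM, duplicate wells, 0.5% DMSO; fitted in both directions against DMSO baseline.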

Experiment [4] in a line: APR_HepG2_MitoticArrest_72hr: Apredica 72-hour HepG2 Assay for Mitotic Arrest (AID 2282918). The note with it: high-content imaging, actives raise or lower the signal. The method, boiled down:
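HepG2 cells treated 72 h at 0.39–200 uM, 0.5% DMSO final; formaldehyde-fixed, stained with Hoechst 33342 and phospho-histone H3 antibody, imaged by high-content fluorescence; bidirectional fit versus DMSO.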

Experiment [5] in a line: APR_HepG2_MicrotubuleCSK_72hr: Apredica 72-hour HepG2 Assay for Microtubule CSK Stabilty (AID 2282919). The conditions noted are these: HepG2 microtubule cytoskeleton, high-content imaging, actives raise or lower the signal. The method, boiled down:
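Read-out is tubulin fluorescence intensity from high-content imaging of HepG2 cells, with nuclei identified by Hoechst 33342. Treatment lasts 72 h at 0.39–200 uM, and curves are fitted bidirectionally against the DMSO negative control.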

Experiment [6] can be described thus: APR_HepG2_P-H2AX_24hr: Apredica 24-hour HepG2 Assay for H2AX Phosphorylation (AID 2282920). The note with it: high-content imaging, actives raise or lower the signal. Put shortly:
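HepG2 cells dosed 24 h at 0.39–200 uM (10 points, duplicate, 0.5% DMSO final). Formaldehyde-fixed and permeabilized, then immunostained for phospho-H2A.x with Hoechst. Fluorescence quantified by high-content imaging, fitted bidirectionally versus DMSO.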

The nature of experiment [7]: APR_HepG2_StressKinase_72hr: Apredica 72-hour HepG2 Assay for Stress Kinase (AID 2282921). The conditions noted are these: HepG2 stress kinase (phospho-c-Jun) imaging, actives raise or lower the signal. The method, boiled down:
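Dose 0.39–200 uM (10 pts, duplicate), 0.5% DMSO; 72 h; fix 3.7% formaldehyde 30 min RT; Triton permeabilize; anti-phospho-c-Jun/Cy3 + Hoechst 60 min RT; image 20x; fit gain/loss vs DMSO.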

Experiment [8] is described as follows: APR_HepG2_StressKinase_24hr: Apredica 24-hour HepG2 Assay for Stress Kinase (AID 2282922). The conditions noted are these: HepG2 stress kinase (phospho-c-Jun) imaging, actives raise or lower the signal. The method, boiled down: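 HepG2, 24 hr dosing, 0.39–200 uM in duplicate, 0.5% DMSO; formaldehyde fix (3.7%), 0.5% Triton X-100; anti-phospho-c-Jun + Cy3 secondary, Hoechst counterstain; ArrayScan imaging; bidirectional curve fit vs DMSO baseline.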

Experiment [9] can be described thus: APR_HepG2_p53Act_72hr: Apredica 72-hour HepG2 Assay for p53 Activation (AID 2282923).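 Further: average cellular p53 protein immunofluorescence intensity in HepG2 cells.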 The conditions noted are these: high-content imaging, actives raise or lower the signal. Put shortly:
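10-pt conc. 0.39–200 uM, duplicate, 0.5% DMSO; 72 hr exposure; 3.7% formaldehyde fix, 0.5% Triton perm; sheep anti-p53/Cy5 + Hoechst; ArrayScan 20x, 6 images/well; gain/loss fit vs DMSO.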

Experiment [10] is described as follows: APR_HepG2_MitoMass_72hr: Apredica 72-hour HepG2 Assay for Mitochondrial Mass (AID 2282924).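 Further: MitoTracker Red CMXRos stain intensity per cell imaged as mitochondrial mass.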 The note with it: high-content imaging, actives raise or lower the signal. Put shortly: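 HepG2, 72 hr cmpd, 10 conc 0.39–200 uM in dup, DMSO 0.5% v/v. MitoTracker Red CMXRos 250 nM 30 min pre-fix; formaldehyde 3.7% fix 30 min RT. HCS imaging, gain/loss fit vs DMSO.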

Experiment [11] in a line: APR_HepG2_NuclearSize_72hr: Apredica 72-hour HepG2 Assay for Nuclear Size (AID 2282925). The note with it: high-content imaging, actives raise or lower the signal. Put shortly: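 HepG2; cpd 0.39–200 uM, 10 conc, duplicate; 72 h; DMSO 0.5% v/v; fix 3.7% formaldehyde 30 min RT; Triton permeabilization; Hoechst 2 ug/mL; HCS imaging 20x; nuclear diameter; gain/loss fit vs DMSO.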

Experiment [12] in a line: ATG_CRE_CIS: Attagene CIS-FACTORIAL HepG2 Assay for human cAMP Responsive Element (CRE) binding protein 3 (AID 2282926). The note with it: HepG2 CRE cis-reporter, Attagene multiplexed mRNA; actives raise or lower the signal. Put shortly: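 HepG2 cells transiently transfected with cis-element-driven multiple reporter transcription units; CRE reporter mRNA measured 24 h after dosing by RT-PCR, 6-FAM labelling, HpaI digestion and capillary electrophoresis. Bidirectional fit versus DMSO baseline.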

In experiment [13] the target is CCAAT/enhancer-binding protein beta (Homo sapiens) (UniProt P17676). Description: ATG_C_EBP_CIS: Attagene CIS-FACTORIAL HepG2 Assay for human CCAAT/Enhancer Binding Protein (C/EBP) beta (AID 2282927). The conditions noted are these: HepG2 Attagene cis-factorial transcription factor reporter; actives raise or lower the signal. The method, boiled down:
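Changes in reporter mRNA, rather than exogenous chimeric receptor activity, reflect native C/EBP signalling in transfected HepG2 cells dosed for 24 h; transcripts are detected by RT-PCR and capillary electrophoresis.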

The nature of experiment [14]: ATG_DR4_LXR_CIS: Attagene CIS-FACTORIAL HepG2 Assay for human Liver X Receptor (LXR), DR4 submotif (AID 2282929). The conditions noted are these: HepG2 Attagene DR4 cis-reporter, mRNA transcription; actives raise or lower the signal. Put shortly:
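Endogenous factor activity at a DR4 cis-element is read as reporter mRNA in transiently transfected HepG2 cells. Exposure lasts 24 h; transcripts are amplified, fluorescently labelled and sized by capillary electrophoresis, with DMSO as baseline.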

In experiment [15] the target is Aryl hydrocarbon receptor (Homo sapiens) (UniProt P35869). Description: ATG_Ahr_CIS: Attagene CIS-FACTORIAL HepG2 Assay for human Aryl Hydrocarbon Receptor (Ahr) (AID 2282930). The conditions noted are these: HepG2 AhR cis-factorial reporter transcription; actives raise or lower the signal. The method, boiled down: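 HepG2, transient MRTU (cis) transfection, 24 h exposure. RNA → cDNA → PCR → 6-FAM primer extension → HpaI 2 h 37 C → CE. Fit: bidirectional, DMSO baseline.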

Experiment [16] is described as follows: ATG_AP_1_CIS: Attagene CIS-FACTORIAL HepG2 Assay for human Activator Protein 1 (AP-1) (AID 2282931). The conditions noted are these: HepG2 Attagene cis-factorial AP-1 reporter mRNA; actives raise or lower the signal. The method, boiled down:
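Fluorescence of labelled PCR fragments separated by capillary electrophoresis gives reporter mRNA levels. HepG2 with transfected cis-regulated reporter units, 24 h exposure; DMSO serves as baseline for bidirectional curve fits.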

The nature of experiment [17]: ATG_AP_2_CIS: Attagene CIS-FACTORIAL HepG2 Assay for human Activator Protein 2 (AP-2) (AID 2282932). The note with it: HepG2 AP-2 cis-reporter, Attagene transcription factor profiling; actives raise or lower the signal. The method, boiled down: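 HepG2, transient MRTU transfection, cis-regulated reporters; 24 h compound exposure; RNA isolated, RT-PCR, 6-FAM labelling, HpaI digest, CE fluorescence. DMSO = negative control/baseline, bidirectional fit.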

The nature of experiment [18]: ATG_BRE_CIS: Attagene CIS-FACTORIAL HepG2 Assay for human Bone Morphogenetic Protein (BMP) Response Element (BRE) (AID 2282933). The note with it: HepG2 BMP response element reporter, Attagene transcription factor profiling; actives raise or lower the signal. Put shortly: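 After a 24 h chemical treatment, transiently transfected HepG2 cells were lysed for RNA; reporter transcripts were quantified by fluorescent RT-PCR and capillary electrophoresis, normalised to DMSO.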

Experiment [19] can be described thus: ATG_CMV_CIS: Attagene CIS-FACTORIAL HepG2 Assay for human CMV (Internal Marker) (AID 2282928).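 Further: endpoint acts as a background internal control marker rather than a target.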 The note with it: HepG2 CMV promoter reporter, transcription factor profiling; actives raise or lower the signal. The method, boiled down:
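After transient transfection of HepG2 with reporter transcription units driven by cis-regulatory promoters, cells receive test chemical for 24 h. Labeled reporter amplicons, digested with HpaI, are sized and quantified by capillary electrophoresis against DMSO.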

Several values for one entry are separate records, joined by “and”; a condition that tells them apart may be missing. Identical values can stand only once. A structure can be active in one record and inactive in another. Activity calls are given as the source filed them. How the source made its calls: active means hit-call score of the fitted dose curve at least 0.9, where 1 is the maximum; inactive means score below 0.9.

Chain of CCAAT/enhancer-binding protein beta (Homo sapiens) (P17676 whole entry, looked up): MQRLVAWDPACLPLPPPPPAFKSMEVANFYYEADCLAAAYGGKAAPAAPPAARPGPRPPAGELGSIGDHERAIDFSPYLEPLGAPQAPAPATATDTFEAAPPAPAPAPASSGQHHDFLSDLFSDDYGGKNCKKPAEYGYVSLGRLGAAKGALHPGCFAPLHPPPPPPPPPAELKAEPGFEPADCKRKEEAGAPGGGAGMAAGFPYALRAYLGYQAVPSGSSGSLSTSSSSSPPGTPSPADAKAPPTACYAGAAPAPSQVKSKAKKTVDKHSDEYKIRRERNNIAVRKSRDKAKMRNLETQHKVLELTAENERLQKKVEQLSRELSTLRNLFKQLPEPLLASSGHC
Chain of Aryl hydrocarbon receptor (Homo sapiens) (P35869 whole entry, looked up): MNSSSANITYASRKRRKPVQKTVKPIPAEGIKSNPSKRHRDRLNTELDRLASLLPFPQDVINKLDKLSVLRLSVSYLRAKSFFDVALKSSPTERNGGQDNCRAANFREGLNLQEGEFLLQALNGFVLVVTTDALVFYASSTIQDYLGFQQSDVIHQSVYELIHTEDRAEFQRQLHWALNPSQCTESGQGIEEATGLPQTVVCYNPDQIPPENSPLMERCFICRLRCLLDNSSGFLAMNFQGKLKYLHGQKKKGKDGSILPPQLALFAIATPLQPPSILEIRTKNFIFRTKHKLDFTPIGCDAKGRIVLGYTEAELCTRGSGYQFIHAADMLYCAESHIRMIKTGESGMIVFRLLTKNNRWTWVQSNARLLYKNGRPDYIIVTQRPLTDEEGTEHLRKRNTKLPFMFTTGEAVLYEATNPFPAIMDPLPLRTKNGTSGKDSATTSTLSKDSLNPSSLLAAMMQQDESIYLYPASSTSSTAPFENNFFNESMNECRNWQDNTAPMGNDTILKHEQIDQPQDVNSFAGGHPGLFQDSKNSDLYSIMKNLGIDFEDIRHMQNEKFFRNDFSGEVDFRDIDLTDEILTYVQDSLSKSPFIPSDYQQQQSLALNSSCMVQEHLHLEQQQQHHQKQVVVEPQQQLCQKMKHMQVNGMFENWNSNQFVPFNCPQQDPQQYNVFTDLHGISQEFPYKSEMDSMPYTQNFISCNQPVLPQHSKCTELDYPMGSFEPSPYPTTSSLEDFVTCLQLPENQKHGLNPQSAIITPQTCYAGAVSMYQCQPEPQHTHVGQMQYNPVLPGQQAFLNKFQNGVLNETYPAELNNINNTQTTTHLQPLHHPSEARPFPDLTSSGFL

For `O=C(c1ccc(OCCN2CCCCC2)cc1)c1c(-c2ccc(O)cc2)sc2cc(O)ccc12`, the outcome in [1], in experiment [2], in experiment [3], in experiment [4], in [5] and in [6] was inactive. The result in experiment [7], in experiment [8], in [9], in [10], in experiment [11] and in experiment [12] was inactive. The result in experiment [13], in experiment [14], in experiment [15], in [16], in [17] and in experiment [18] was inactive. The half-maximal activity concentration (AC50) in experiment [12] was 11.1 µM (active) and 14.7 µM (active); in [13], 15.2 µM (active); in [14] it was 20.3 µM (active) and 19.9 µM (active); in experiment [15] it was 19.3 µM (active); in experiment [16] it was 17.5 µM (active) and 16.9 µM (active) and 13.1 µM (active); in experiment [17], 11.1 µM (active) and 15.4 µM (active).
Turning to `CC(C)(CO)CO`, the call in [12], in experiment [13], in experiment [19], in experiment [14], in experiment [15] and in experiment [16] was inactive. For the same molecule, the outcome in experiment [17] and in experiment [18] was inactive.
For `c1ccc2c(c1)-c1ccc3ccc4cccc5cc-2c1c3c45`, the call in [12], in experiment [13], in experiment [19], in experiment [14], in [16] and in [17] was inactive. Besides, the molecule was classed as inactive in experiment [18]. The AC50 in [15] is 0.543 µM (active).
Turning to `Cc1ccccc1S`, the values for the AC50 in experiment [12], in [14] and in experiment [16] were 72.3 µM (active), 75.5 µM (active) and 36.6 µM (active), respectively. Also, the outcome in experiment [13], in experiment [19], in experiment [15], in experiment [17] and in [18] was inactive.
Turning to `CCCCCCC(O)CCOC(C)=O` (centres undefined), the call in experiment [12], in [13], in experiment [19], in experiment [14], in experiment [15] and in experiment [16] was inactive. For the same molecule, the molecule was classed as inactive in [17] and in experiment [18].
Take `Cc1cccc(C)c1`: the result in experiment [12], in experiment [13], in experiment [19], in [14], in experiment [15] and in [16] was inactive. Besides, the result in experiment [17] and in experiment [18] was inactive.
